# Source: PubChem BioAssay (National Center for Advancing Translational Sciences (NCATS))
# Shown are actives, neighbours in structure and some others; about 0.67% of the full set was active somewhere.
# ASM inhibitor: human S-ASM enzyme inhibition | placental ASM, HMU-PC fluorogenic substrate, 60 min | 0.006% of 340,000 active | Potency, µM (titrated, usually from 57.5 µM), for the others: top-dose activity change, negative = inhibition, usual class: inhibitors | P17405; active = well fitted inhibition curve with a large enough effect; inconclusive = small, poorly fitted or top-dose-only effect; inactive = no such curve, though single readings can be large or run the other way
# Target sequence (P17405 47-631 limits assumed): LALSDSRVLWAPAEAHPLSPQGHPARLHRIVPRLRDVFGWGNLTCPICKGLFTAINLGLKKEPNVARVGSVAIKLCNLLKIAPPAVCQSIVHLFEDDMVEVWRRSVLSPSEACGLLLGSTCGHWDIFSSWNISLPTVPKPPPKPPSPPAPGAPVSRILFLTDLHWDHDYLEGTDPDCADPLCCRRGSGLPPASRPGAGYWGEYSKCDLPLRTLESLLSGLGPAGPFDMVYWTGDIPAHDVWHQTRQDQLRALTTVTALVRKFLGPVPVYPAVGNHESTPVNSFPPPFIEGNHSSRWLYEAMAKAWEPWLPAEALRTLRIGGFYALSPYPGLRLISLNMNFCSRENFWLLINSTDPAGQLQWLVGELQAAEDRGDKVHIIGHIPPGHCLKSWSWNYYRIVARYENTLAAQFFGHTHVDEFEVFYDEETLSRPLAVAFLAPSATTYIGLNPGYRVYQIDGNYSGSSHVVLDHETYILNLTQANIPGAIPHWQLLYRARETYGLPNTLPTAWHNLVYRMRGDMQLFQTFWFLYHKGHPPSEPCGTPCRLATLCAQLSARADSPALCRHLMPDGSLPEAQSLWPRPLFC
#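 qHTS format. ASM enzyme prepared from human placenta hydrolyses the fluorogenic substrate HMU-PC0 (9 uM final) over 60 min at 37 °C after a 10 min compound preincubation.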
# gsp agonist: gsp mutant agonism; gsp mutant cells, cAMP HTRF, 30 min; Potency, µM (highest dose often 76.9 µM), for inactives: at the highest dose activation (cAMP increase), most hits filed as activators; 0.13% of 340,000 active; AID 624287; active = well fitted activation curve with a large enough effect; inconclusive = small, poorly fitted or top-dose-only effect, or another doubt; inactive = no such curve, though single readings can be large or run the other way; cell line not stated here;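 note: phosphodiesterase inhibitor Ro 20-1724 added with compounds to block cAMP breakdown; nearly all actives have a fitted effect of over 60% in size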
#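 Cells stably selected in G418 were plated at 2000/well, grown 16-24 hr, then given compounds in DMSO with the PDE inhibitor […] (300 uM solution added) for 30 min at 37C; cAMP was read by HTRF.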
# Rango release inh: inhibitors of RanGTP-induced Rango-importin beta complex dissociation; Potency, µM (highest dose often 46.1 µM), without a hit: top-dose activity change, negative = inhibition; 0.071% of 340,000 active; Biochemical FRET Rango-importin beta, RanGTP-induced dissociation; note: % of control where 0% means no effect; nearly all actives have a fitted effect of over 45% in size
#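 Compounds preincubate 5 min with complex of recombinant Rango and importin beta in PBS with 1 mM DTT. Ran (0.6 uM) loaded with 2 mM GTP plus 0.2 uM RCC1 starts dissociation; FRET is recorded 45 min later.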
# Rango complex inh: prevents formation of the Rango-importin beta complex; AID 540263; 0.031% of 340,000 active; Rango CFP/YFP FRET sensor + importin beta, 45 min; Potency, µM (doses to about 92.2 µM), for the others: at the top dose inhibition of complex formation;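 note: 0% = DMSO wells and 100% = buffer wells lacking importin beta; nearly all actives have a fitted effect of over 15% in size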
#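 Inhibition scored from the CFP 486 nm/YFP 530 nm FRET ratio 45 min after adding 0.125 microM importin beta to 50 nM Rango biosensor preincubated 5 min with compound (room temperature, PBS with DTT, Tween-20, BSA). No-importin wells as positive control.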
# gsp antag: antagonizes gsp, the McCune-Albright syndrome mutation | gsp-mutant cells, cAMP HTRF, 30 min | Potency, µM (top dose mostly 76.9 µM), without a hit: at the highest dose activity change, negative = inhibition, usual class: inhibitors | 0.4% of 340,000 active | AID 624288; calls by dose curve; cell line not stated here;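 note: intracellular cAMP measured with PDE inhibitor Ro 20-1724 present during compound exposure; % is set by controls: 0 for no effect and ±100 for the full control effect; nearly all actives have a fitted effect of over 65% in size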
#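 Cells in G418 medium, seeded 16-24 h, 37C; buffer exchange to DPBS + 1 mM CaCl2, 0.5 mM MgCl2, 0.05% BSA; cpds in DMSO + […] (300 uM stock), 30 min 37C; HTRF cAMP detection.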
# * marks the source's active call; other numbers are inactive results; i = inactive; ? = inconclusive; · = not tested or not shown; [ ] = another dose, or the depositor's remark. Unless noted, calls come from the whole dose curve. Potency is the fitted concentration of half-maximal effect.
SMILES,ASM inhibitor,gsp agonist,Rango release inh,Rango complex inh,gsp antag
CCN1C(=O)/C(=C\N(C(C)=O)c2ccccc2)OC1=S,4.0%,?,-4.7%,0.1%,7.5%
CCc1cccc(OCC(=O)Nc2ccc(C)c(S(=O)(=O)N3CCCCCC3)c2)c1,-1.3%,6.6%[15.4 µM],-18.6%,-0.4%,-18.9%
COc1ccc(-c2csc(NC(=O)c3ccc(C(C)(C)C)cc3)c2C(=O)O)cc1,8.7%,-1.4%[15.4 µM],9.2%,-2.4%,31.6µM*
CSc1cccc(-c2nnc(NC(=O)c3cccc(N4C(=O)CCC4=O)c3)o2)c1,0.8%,-99.7%,-10.8%,-5.4%,-5.0%
Cc1cccc(CN2C(=O)N/C(=C/c3cc(C)n(-c4ccccn4)c3C)C2=O)c1,58.1%,-15.4%,5.17µM*,?,-17.6%
COc1ccc(N2C(=O)c3ccccc3C2=O)cc1,3.6%,-7.4%[15.4 µM],-3.9%,0.5%,5.1%
CCOC(=O)c1ccc(N2C(=O)c3n[nH]c(-c4ccco4)c3C2c2cccc([N+](=O)[O-])c2)cc1 (stereo not drawn),28.2µM*,?,10.8%,-2.5%,-15.9%
CN(C)c1ccc(-c2nc3cc(N)ccc3o2)cc1,i,20µM*,?,?,12.2%
Cc1noc(C)c1CSc1nc2ccccc2nc1NS(=O)(=O)c1ccc(Cl)cc1,50.7%,18.9%,-1.3%,-0.5%,31.6µM*
O=C(NC1CCCCCCC1)c1cc(COc2ccc3ncccc3c2)on1,-9.7%,3.4%[15.4 µM],-6.2%,3.1%,39.8µM*
CCCCOc1cccc(C2/C(=C(\O)c3ccc4c(c3)OCCO4)C(=O)C(=O)N2CCN2CCOCC2)c1 (stereo not drawn),-3.1%,15.8µM*,-8.6%,1.4%,-2.8%
CCN(CC)C(CNS(=O)(=O)c1ccc(Cl)cc1)c1ccccc1 (stereo not drawn),-1.0%,-5.2%[15.4 µM],5.0%,-5.9%,15.6%
Cc1ccc2cc(C(c3nnnn3Cc3ccccc3)N3CCc4ccccc43)c(=O)[nH]c2c1 (stereo not drawn),-15.2%,4.9%,23.1µM*,?,-4.2%
O=Cc1cccn1-c1nccc(-c2ccco2)n1,2.4%,27.3%,6.2%,-1.7%,0.7%
CC(=O)c1ccccc1OCC(O)CN1CCN(CCN2C(=O)c3cccc4cccc(c34)C2=O)CC1 (stereo not drawn),-1.1%,-15.7%[15.4 µM],?,-1.5%,31.6µM*
CC(C)CN1CCC(CNC(=O)CCc2nnc(Cc3c[nH]c4ccccc34)o2)CC1,-0.3%,12.0%,-0.6%,2.3%,-9.0%
CCc1ccc(NC(=O)Nc2ccc3c(c2)N(C)C(=O)CS3)cc1,-17.9%,16.9%,-3.1%,-0.1%,35.5µM*
COc1ccc(NC(=O)NCc2cccnc2)cc1,5.9%,?,2.8%,-0.2%,?
CC(=O)c1ccc(-n2c(CCC(=O)O)ccc2-c2ccc(C)cc2)cc1,0.0%,-6.9%,-10.3%,-1.9%,?
O=C(O)c1ccccc1SCc1cn2cc(Br)ccc2n1,-2.9%,10µM*,0.3%,-0.6%,26.1%
COc1ccc(N2C(=O)C(Cl)=C(Oc3cccc(OC)c3)C2=O)cc1,4.1%,-3.3%[15.4 µM],10.2%,-2.1%,28.2µM*
N#Cc1cc2c(=O)n3ccccc3nc2n(CCCN2CCOCC2)c1=O,i,35.5µM*,?,?,21.3%
COc1ccccc1N(C)S(=O)(=O)c1ccc(Cl)c(C(=O)Nc2ccccc2N2CCOCC2)c1,2.8%,14.6%,-9.5%,1.2%,-14.4%
O=C(COC(=O)C12CC3CC(CC(Cl)(C3)C1)C2)Nc1ccccc1,-5.5%,-30.8%,-8.3%,-2.0%,-8.6%
Clc1ccc(-c2csc(-c3ccno3)n2)cc1,-4.9%,-6.1%[15.4 µM],42.4%,4.2%,-1.9%
COc1ccc(S(=O)(=O)N2CCC(C(=O)NCCC(=O)NCc3ccncc3)CC2)cc1,3.4%,-1.6%,0.3%,-2.6%,21.7%
